Source: the supplement of paper PMC12636033
± gives the standard deviation of the averaged measurements. The full ranking holds about 33,000 sequences; the median of “E-score (rank enrichment, -0.5 to 0.5)” is about -0.0043, and the highest 2% start at about 0.24. The sample holds the highest values, similar sequences and a random draw of the others, so the mix is not that of the screen.

These sequences were tested on 2Sp-muMax20 (muMax20 with two 2,6-bis(methyl)pyridine Cys staples) (assay: PBM 8-mer E-score (E-score (rank enrichment, -0.5 to 0.5)); higher = stronger preferential binding).
Protocol: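 Protein binding microarray (universal PBM chip covering all 10-mers in fixed probe flanks) with chemically synthesized human Max(13-93) bHLH-LZ analogs (not full-length Max) bearing noncanonical residues (hArg, Tha, Aib, Nle at 65) and aromatic Cys staples. Read-out per 8-mer (and its reverse complement): E-score (rank-based enrichment, -0.5 to 0.5) and Z-score of median probe intensity.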

Sequence | PBM 8-mer E-score
AAGTGGGG | 0.1713 ± 0.001
GTACAGTA | 0.137 ± 0.034
ATATGTTA | 0.229 ± 0.027
CGGCTTCC | -0.166 ± 0.13
GCTCCGAC | -0.215 ± 0.035
ATTTCAGA | 0.0234 ± 0.035
AGTAATAA | 0.0744 ± 0.038
GAGACAAC | 0.00299 ± 0.013
AAAATATG | 0.114 ± 0.021
CCGGGCTA | -0.277 ± 0.0046
ACACTATA | 0.0551 ± 0.059
AATAATAC | -0.0356 ± 0.042
ATAACCAC | 0.243 ± 0.014
CACTAGTA | 0.107 ± 0.1
CATGTATA | 0.165 ± 0.0069
AGTCATAT | 0.24 ± 0.015
ATATTCTA | 0.244 ± 0.04
CCTCTTAA | 0.0544 ± 0.11
CGATCCTC | -0.0245 ± 0.032
GTCATATA | 0.207 ± 0.099
TACGTGAA | 0.0426 ± 0.043
ACGCGTGA | 0.25 ± 0.0042
CGCCCACG | -0.0323 ± 0.074
GGGGAAGA | 0.0842 ± 0.0073
CTATATGA | 0.145 ± 0.07

Sequence | PBM 8-mer E-score
ATCACCAC | 0.276 ± 0.0035
AAAATCAA | -0.044 ± 0.037
CACGAAAC | 0.164 ± 0.018
ATGGGGTG | 0.175 ± 0.018
ACATGTCG | 0.164 ± 0.071
CTCACGTC | -0.00269 ± 0.06
GGTTGGCA | -0.0827 ± 0.032
ATAATGTA | 0.261 ± 0.054
AAATAAAA | 0.175 ± 0.059
CCCCTCCG | -0.0068 ± 0.12
ACAACGGA | -0.0195 ± 0.029
ATGCGTAC | 0.00487 ± 0.0049
AGAATTTA | 0.284 ± 0.096
CAGTGCGG | -0.189 ± 0.025
AACATGCT | 0.126 ± 0.0074
GGCCTATA | -0.243 ± 0.01
ATATATGA | 0.293 ± 0.049
ATAAATTG | 0.106 ± 0.026
ATAATACC | 0.209 ± 0.033
AGTGGGGA | 0.245 ± 0.011
AGATATAT | 0.252 ± 0.043
ACGTGCAC | 0.273 ± 0.051
CCATATCA | 0.114 ± 0.071
AAACGTGT | 0.077 ± 0.06
ACATCATA | 0.244 ± 0.064

Sequence | PBM 8-mer E-score
ATCAATTC | 0.159 ± 0.024
ATCAATCG | 0.16 ± 0.038
AGTATATC | -0.0248 ± 0.067
CCCAACCC | 0.204 ± 0.019
GAAGCCGA | -0.13 ± 0.0099
CGGCGGCA | -0.192 ± 0.016
ATAACAAT | 0.244 ± 0.022
GGCGCGCC | -0.0216 ± 0.12
CCTATAAA | -0.143 ± 0.042
ACAAGTCT | 0.287 ± 0.028
ATGTGTTA | 0.197 ± 0.14
CCTTGACG | -0.0891 ± 0.0072
ACCAATAG | -0.0592 ± 0.066
ATAAGGAC | 0.0211 ± 0.092
CTCTTCAC | 0.129 ± 0.00049
GCCCCCCC | -0.1861 ± 0.0003
GACTATGC | 0.0616 ± 0.023
CACTCAAG | 0.0104 ± 0.039
CTCTTGGA | -0.112 ± 0.014
CATTCGAC | -0.0616 ± 0.11
GTATATTA | 0.243 ± 0.0031
CAGATATA | 0.0905 ± 0.056
AATGGATG | -0.124 ± 0.015
ACATATCA | 0.299 ± 0.0056
ATCACGAT | 0.00138 ± 0.12

Sequence | PBM 8-mer E-score
TGATGCCA | 0.033 ± 0.029
ATCCCAAA | 0.0771 ± 0.056
CAGAAAAC | 0.0606 ± 0.042
CAAAATTA | 0.15 ± 0.063
ATTTGAAA | 0.168 ± 0.12
GGACTATA | 0.129 ± 0.085
CATTATAC | 0.218 ± 0.0061
CTGGCAAG | -0.0269 ± 0.07
CCTGTATA | 0.0769 ± 0.072
CGATGACC | -0.245 ± 0.045
CATGCGAG | 0.165 ± 0.062
AATATTCT | 0.231 ± 0.057
GTATAAGA | 0.171 ± 0.024
AAGTTATA | 0.0392 ± 0.07
CATATAAG | 0.168 ± 0.061
ATACTGAC | 0.0362 ± 0.0098
ATGAGGGG | 0.24 ± 0.05
AGTATCAG | 0.0699 ± 0.071
CCTCAGGA | -0.147 ± 0.12
TCATTTCA | 0.171 ± 0.068
CATGTTGC | 0.1 ± 0.094
CAAGCGCC | -0.113 ± 0.064
CTACTACA | 0.0934 ± 0.18
CTCATTAA | 0.273 ± 0.031
ATATATGG | 0.285 ± 0.018

Sequence | PBM 8-mer E-score
ATGTGTTG | 0.254 ± 0.023
CTATGGAG | 0.0519 ± 0.034
GTATATGA | 0.0252 ± 0.077
CACGCTCG | 0.245 ± 0.0082
CAATGGCG | 0.02 ± 0.0014
ACCCTCGT | 0.00159 ± 0.081
AATGTAAT | 0.189 ± 0.0034
GACGCGGC | -0.08 ± 0.03
ATGGTATA | 0.238 ± 0.028
CGGTAACC | -0.288 ± 0.086
CCGGCCGG | -0.229 ± 0.081
ACGCGTGC | 0.177 ± 0.049
GCGGCGTA | 0.0259 ± 0.057
ACTTAGCC | -0.0201 ± 0.091
GCACGCGC | 0.331 ± 0.018
CAGCGAAA | -0.113 ± 0.0075
AACACACG | 0.0266 ± 0.031
CCACGCCC | 0.0986 ± 0.0018
GACAGGTC | -0.12 ± 0.088
GGGCGGGA | 0.302 ± 0.009
GTGATGCA | 0.186 ± 0.078
CAAGCCAC | -0.143 ± 0.044
ATAATCAA | 0.0608 ± 0.095
TCGAGAAA | 0.0513 ± 0.046
ACATGGGA | 0.162 ± 0.035

Sequence | PBM 8-mer E-score
ATAAGGAA | -0.0884 ± 0.043
GCAATTGC | 0.242 ± 0.013
CAAAGGGA | -0.103 ± 0.053
CATGCGAC | 0.308 ± 0.019
ATAATGTC | 0.0928 ± 0.013
AGCACATA | 0.0303 ± 0.1
AGGAACAT | -0.135 ± 0.031
ATAACATC | 0.236 ± 0.034
TGCGCACA | 0.124 ± 0.025
ACGTTACT | 0.097 ± 0.078
CGTGGGGA | 0.1018 ± 0.00016
CGAATGCC | -0.0493 ± 0.096
ACATAATG | 0.193 ± 0.064
ATAAAAAT | 0.16 ± 0.044
CTCGTTAC | 0.0748 ± 0.13
AACTATAG | 0.212 ± 0.074
ACTCCGGA | 0.0232 ± 0.032
CATGCACA | 0.251 ± 0.033
CCCCTTTA | 0.1759 ± 0.0016
CCGCGCGC | 0.13 ± 0.12
CCGTCGAG | -0.0626 ± 0.0034
GTAATTTA | 0.0251 ± 0.0029
TTACGTAA | 0.2354 ± 0.0003
CCTTTCAC | 0.0665 ± 0.067
ATATATCA | 0.212 ± 0.014

Sequence | PBM 8-mer E-score
GGGTGGGA | 0.297 ± 0.0041
GATGACGA | 0.165 ± 0.017
CCAGCAGG | -0.054 ± 0.077
AAATATCA | 0.132 ± 0.038
ACCCCAGT | 0.303 ± 0.048
ATATAAAT | 0.251 ± 0.037
AAACTGTA | 0.00471 ± 0.023
CGTGGCAA | -0.135 ± 0.016
CTAGGGGC | 0.0163 ± 0.073
CTTAACAC | 0.164 ± 0.016
ACGCGAAC | 0.0549 ± 0.069
GCTTGTCA | -0.15 ± 0.028
AAGCTTAC | 0.084 ± 0.0037
ACCGCCCG | -0.242 ± 0.065
ATTTGGGA | 0.173 ± 0.068
CGTATACG | 0.279 ± 0.086
GCACTCAA | -0.0947 ± 0.092
ATATTGCC | 0.238 ± 0.0041
ATTTGGGC | 0.119 ± 0.05
GTTTCAAA | 0.073 ± 0.063
CCGTCGGC | -0.232 ± 0.016
ACTTGAAG | 0.186 ± 0.027
